Measured values taken from PubChem BioAssay (NCI).
The panel holds about 83,000 compounds, 20% with a hit somewhere; the sample as a whole holds those more often.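 Cells were grown in 96-well plates and exposed to the test compound at a single concentration for 48 hours; results are reported as percent growth, with values below 10 considered active.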 Unmarked numbers belong to inactive results. Activity calls are given as the source filed them.

How the values were obtained:
Test in all cases: NCI-60 one-dose screen, 48 h (100 = growth as untreated, 0 = no growth, -100 = all killed)
Settings in all cases: 10 µM unless noted
HCT-15 colon = tested on: HCT-15 colon
HT29 colon = tested on: HT29 colon
SNB-75 CNS = tested on: SNB-75 CNS
SNB-19 CNS = tested on: SNB-19 CNS
U251 CNS = tested on: U251 CNS
PC-3 prostate = tested on: PC-3 prostate
SK-MEL-5 melanoma = tested on: SK-MEL-5 melanoma
LOX IMVI melanoma = tested on: LOX IMVI melanoma
SK-MEL-28 melanoma = tested on: SK-MEL-28 melanoma
SK-MEL-2 melanoma = tested on: SK-MEL-2 melanoma
EKVX NSCLC = tested on: EKVX NSCLC
SN12C renal = tested on: SN12C renal
UO-31 renal = tested on: UO-31 renal
TK-10 renal = tested on: TK-10 renal
ACHN renal = tested on: ACHN renal
CAKI-1 renal = tested on: CAKI-1 renal
A498 renal = tested on: A498 renal
CCRF-CEM leukemia = tested on: CCRF-CEM leukemia
MOLT-4 leukemia = tested on: MOLT-4 leukemia

Row | Compound | growth (HCT-15 colon) | growth (HT29 colon) | growth (SNB-75 CNS) | growth (SNB-19 CNS) | growth (U251 CNS) | growth (PC-3 prostate) | growth (SK-MEL-5 melanoma) | growth (LOX IMVI melanoma) | growth (SK-MEL-28 melanoma) | growth (SK-MEL-2 melanoma) | growth (EKVX NSCLC) | growth (SN12C renal) | growth (UO-31 renal) | growth (TK-10 renal) | growth (ACHN renal) | growth (CAKI-1 renal) | growth (A498 renal) | growth (CCRF-CEM leukemia) | growth (MOLT-4 leukemia)
1 | N/C(=N\c1nc2ccccc2[nH]1)NC(=O)Cc1cccc2ccccc12 | 71.7% | 83.5% | 87.5% | 87.6% | 80.6% | 80% | 82.2% | 81.4% | 86.9% | 65.6% | 75.6% | 98.8% | 50.3% | 106% | 88.9% | 82.9% | 80.6% | 86% | 30.4%
2 | C[C@H]1[C@H](C)CC[C@]2(COC(=O)CCC(=O)O)CC[C@]3(C)C(=CC[C@@H]4[C@@]5(C)CCCNC(C)(C)[C@@H]5CC[C@]43C)[C@H]12 | 65.9% [100 µM] | 52.2% [100 µM] | -2.3% [100 µM] (active) | 53.1% [100 µM] | 60.7% [100 µM] | 32.7% [100 µM] | 46.2% [100 µM] | 70.5% [100 µM] | 82.2% [100 µM] | 55.6% [100 µM] | 71.5% [100 µM] | 65% [100 µM] | 65.4% [100 µM] | 81.3% [100 µM] | 60.2% [100 µM] | 54.1% [100 µM] | 70.3% [100 µM] | 73.5% [100 µM] | 46% [100 µM]
3 | Cc1ccc(S(=O)(=O)Nc2ccccc2)cc1N | 99.1% | 107% | 95% | 108% | 101% | 89.5% | 88.5% | 91.3% | 100% | 87.4% | 116% | 91.3% | 81.2% | 121% | 101% | 89.5% | 76.9% | 110% | 96.6%
